Results as given in PubChem BioAssay AID1159580 (chemical genetic matrix, 2015).
Values joined by “and” are separate entries in the source; they are usually repeats but may differ in a detail not shown here. Identical values can stand only once. Hit rate of the full screen: of about 5,500 compounds, about 2,000 (36%) were called active. Not shown: some 18% with an inconclusive outcome. Cut-off read from the data, not from the text of the source: active = normalized growth mostly below about 0.91 (no sharp cut-off); inconclusive = no clear call, values can overlap the other calls; inactive = mostly above about 0.92. The list shows a part of the results.

Experiment: chemical genetic growth profiling, strain panel (AID 1159580);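 note: tested at 20 µM; growth read once vehicle control cultures reached saturation at 30 °C; 1 = growth at the plate median or of vehicle wells; lower values mean less growth of the strain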
Details: S. cerevisiae deletion strains, growth OD

Measured: normalized growth

COc1cnc(NS(=O)(=O)c2ccc(N)cc2)nc1
inactive: locus YAL021C, strain ccr4, active compounds read low 1.01 | locus YAL026C, strain drs2, active compounds read low 1 | locus YAL030W, strain snc1, active compounds read low 1.01 | locus YBL061C, strain skt5, active compounds read low 0.994 | locus YBR009C, strain hhf1, active compounds read low 1.01 | locus YBR021W, strain FUR4, active compounds read low 1.02 | locus YBR023C, strain chs3, active compounds read low 0.998 | locus YBR171W, strain sec66, active compounds read low 0.993 | locus YBR229C, strain ROT2, active compounds read low 0.956 | locus YBR231C, strain swc5, active compounds read low 0.991 | locus YBR279W, strain paf1, active compounds read low 0.993 | locus YCL011C, strain gbp2, active compounds read low 1 | locus YCL016C, strain dcc1, active compounds read low 0.983 | locus YCL029C, strain bik1, active compounds read low 0.98 | locus YCL069W, strain vba3, active compounds read low 1 | locus YCR088W, strain abp1, active compounds read low 1 | locus YDL005C, strain med2, active compounds read low 0.997 | locus YDL035C, strain GPR1, active compounds read low 0.996 | locus YDL040C, strain nat1, active compounds read low 1 | locus YDL074C, strain BRE1, active compounds read low 0.988 | locus YDL101C, strain DUN1, active compounds read low 0.98 | locus YDL134C, strain PPH21, active compounds read low 1 | locus YDL185W, strain tfp1, active compounds read low 0.962 | locus YDL192W, strain arf1, active compounds read low 0.972 | locus YDR001C, strain nth1, active compounds read low 0.997 | locus YDR069C, strain doa4, active compounds read low 1.01 | locus YDR101C, strain arx1, active compounds read low 0.983 | locus YDR137W, strain rgp1, active compounds read low 0.996 | locus YDR159W, strain sac3, active compounds read low 0.92 | locus YDR162C, strain NBP2, active compounds read low 0.992 | locus YDR195W, strain ref2 0.984 | locus YDR297W, strain sur2, active compounds read low 1.01 | locus YDR318W, strain mcm21, active compounds read low 0.986 | locus YDR334W, strain swr1, active compounds read low 0.998 | locus YDR335W, strain msn5, active compounds read low 0.993 | locus YDR388W, active compounds read low 0.985 | locus YDR392W, strain spt3, active compounds read low 0.925 | locus YDR502C, strain sam2, active compounds read low 0.987 | locus YEL003W, strain gim4, active compounds read low 1 | locus YEL037C, strain rad23, active compounds read low 0.999 | locus YEL061C, strain CIN8 (second series), active compounds read low 1 | locus YEL061C, strain CIN8, active compounds read low 0.979 | locus YER015W, strain faa2, active compounds read low 1 | locus YER016W, strain bim1, active compounds read low 0.998 | locus YER110C, active compounds read low 0.969 | locus YER111C, strain swi4, active compounds read low 1.01 | locus YER155C, strain BEM2 (second series), active compounds read low 1.02 | locus YER155C, strain BEM2, active compounds read low 1 | locus YER167W, strain BCK2, active compounds read low 0.99 | locus YFR010W, strain ubp6, active compounds read low 0.989 | locus YGL078C, strain dbp3, active compounds read low 0.978 | locus YGL086W, strain mad1, active compounds read low 0.985 | locus YGL167C, strain pmr1, active compounds read low 0.993 | locus YGL173C, strain kem1, active compounds read low 1.01 | locus YGL227W, strain vid30, active compounds read low 1 | locus YGL240W, strain doc1, active compounds read low 0.994 | locus YGL248W, strain PDE1, active compounds read low 0.976 | locus YGL253W, strain hxk2, active compounds read low 0.994 | locus YGR135W, strain pre9, active compounds read low 0.988 | locus YGR229C, strain SMI1, active compounds read low 1.01 | locus YGR252W, strain gcn5, active compounds read low 0.949 | locus YHR013C, strain ard1, active compounds read low 1 | locus YHR027C, strain rpn1, active compounds read low 0.982 | locus YHR030C, strain SLT2, active compounds read low 1 and 0.997 | locus YHR079C, strain IRE1 (second series), active compounds read low 0.984 | locus YHR079C, strain IRE1, active compounds read low 0.989 | locus YHR094C, strain hxt1, active compounds read low 0.984 | locus YHR129C, strain ARP1, active compounds read low 0.997 | locus YHR142W, strain chs7, active compounds read low 1 | locus YHR200W, strain rpn10, active compounds read low 0.969 | locus YIL066C, strain RNR3, active compounds read low 0.978 | locus YIL073C, strain SPO22, active compounds read low 0.999 | locus YIL125W, strain kgd1, active compounds read low 0.974 | locus YIR030C, strain dcg1, active compounds read low 0.982 | locus YJL092W, strain hpr5, active compounds read low 1 | locus YJL095W, strain BCK1 (second series), active compounds read low 0.988 | locus YJL095W, strain BCK1, active compounds read low 0.983 and 1.01 | locus YJL115W, strain asf1, active compounds read low 0.993 | locus YJL129C, strain trk1, active compounds read low 0.986 | locus YJL134W, strain LCB3, active compounds read low 0.995 | locus YJL154C, strain vps35, active compounds read low 1 | locus YJL164C, strain tpk1, active compounds read low 0.981 | locus YJL166W, strain qcr8, active compounds read low 1.01 | locus YJL168C, strain set2, active compounds read low 0.982 | locus YJL187C, strain SWE1 (second series), active compounds read low 0.965 | locus YJR043C, strain POL32, active compounds read low 0.992 | locus YJR066W, strain TOR1, active compounds read low 0.934
